According to PubChem BioAssay (NCATS):
Values joined by “and” are separate entries in the source; they are usually repeats but may differ in a detail not shown here. Equal entries are not always repeated. Records with an inconclusive call do not appear. Active and inactive are the calls of the source. Unless noted, the call rests on the fitted dose curve; in most records, active means well fitted curve in the direction sought with a large enough effect; inconclusive means small, poorly fitted or top-dose-only effect, or another doubt; inactive means no such curve, though single readings can be large; an effect the other way counts as inactive or inconclusive.

Tests used:
[1] = qHTS profiling for inhibitors of Plasmodium falciparum proliferation (AID 504749); further: nearly all actives have a fitted effect of over 60% in size; further: potency means the concentration at half of the fitted maximal effect;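 on activity, negative = inhibition: 0% = DMSO vehicle and full inhibition = artemisinin control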; conditions: P. falciparum in erythrocytes, SYBR Green DNA, 72 h
Outline: (§1)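 Infected RBCs, 0.3% parasitemia/2.5% Hct final; cpd 72 h, 37 C, 5% CO2; lysis buffer with saponin/triton/SYBR Green I, o/n RT dark; FI 485/535; norm. to artemisinin (0.29 uM) and DMSO.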

3D7 = experiment: as above; conditions: P. falciparum in erythrocytes, SYBR Green DNA, 72 h; series mostly up to 28.7 µM
Outline: as §1

7G8 = experiment: as above; conditions: P. falciparum in erythrocytes, SYBR Green DNA, 72 h; series mostly up to 28.7 µM
Outline: as §1

[2] = qHTS Counterscreen for compound interference against the NCATS DSHEA and TCM libraries (AID 1919978); conditions: firefly luciferase detection reagent interference, luminescence;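 further: compounds preincubated with 1 µM D-luciferin or buffer before detection reagent; % of control where 0% means no effect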
Outline: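 With 1 uM D-luciferin or phosphate buffer only, compounds at final 19.5 nM–39.8 uM were incubated for 15 min at room temperature. Luciferase detection reagent was then added, and luminescence was measured after a further 30 min at room temperature.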

[3] = Dual reporter qHTS for agonist of Pregnane X Receptor (hPXR) against the NCATS DSHEA and TCM libraries: Fluorescence readout (AID 1920058); conditions: PXR dual reporter cells; series mostly up to 40 µM; further: 0% is about no effect
Outline: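 HepG2 hPXR-Luc, 2000 cells/well, 5 h attach; cpds ~24 h, 37 °C/5% CO2; CellTiter-Fluor 1 h; fluor. Ex/Em 405/540 nm = viability.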

[4] = molecular target: Nuclear receptor subfamily 1 group I member 2 (Homo sapiens) (UniProt O75469); experiment: Dual reporter qHTS for agonist of Pregnane X Receptor (hPXR) against the NCATS DSHEA and TCM libraries: Luminescence readout (AID 1920059); conditions: hPXR dual reporter cells, luciferase luminescence agonist; series mostly up to 40 µM; further: 0% is about no effect
Outline: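 Luminescent PXR reporter read (ONE-Glo) after a CellTiter-Fluor viability read, following 24 h, 37C treatment of HepG2 cells stably carrying hPXR-Luc.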

[5] = molecular target: Nuclear receptor subfamily 1 group I member 2 (Homo sapiens) (UniProt O75469); experiment: Dual reporter qHTS for antagonist of Pregnane X Receptor (hPXR) against the NCATS DSHEA and TCM libraries: Luminescence Readout (AID 1920060); conditions: hPXR dual reporter cells, luciferase luminescence, antagonist mode; series mostly up to 40 µM;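 further: HepG2 cells carrying hPXR luciferase reporter stimulated with rifampicin at 2 µM; 0% is about no effect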
Outline: (§2)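 HepG2 hPXR-Luc, 2000 cells/well, charcoal-stripped FBS medium; 5 h attach; RIF 2 uM final; 24 h 37C/5% CO2; CellTiter-Fluor 1 h, fluor 405/540; ONE-Glo 30 min RT, lum.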

[6] = Dual reporter qHTS for antagonist of Pregnane X Receptor (hPXR) against the NCATS DSHEA and TCM libraries: Fluorescence Readout (AID 1920061); conditions: PXR dual reporter cells, antagonist mode; series mostly up to 40 µM; further: 0% is about no effect
Outline: as §2

[7] = qHTS drug screen for cell cycle checkpoint inhibitors in PARPi-resistant BRCA-mutant ovarian cancer cell lines. (AID 1963452; calls by dose curve); conditions: PEO1/OlaR viability, CellTiter-Glo luminescence, 96 h, stronger effect = lower value
Outline: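 PEO1, PEO4 and PEO1/OlaR ovarian cancer cells, 600 per well, exposed 96 h at 37C to a dilution series. Viability read by CellTiter-Glo luminescence, normalized to DMSO and empty wells; activity summarized as Z-AUC.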

[8] = qHTS for identification of novel therapeutic agents for treatment of microphthalmiaassociated transcription factor (MiT) renal cell carcinoma (RCC) (AID 1963991; calls by dose curve; further: potency means the concentration at half of the fitted maximal effect;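 on z-score: curves scaled with 100% = DMSO viability and 0% = empty wells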); conditions: CellTiter-Glo, 48 h; for z-score: stronger effect = lower value
Outline: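 UOK109/UOK124/UOK145 (TFE3 fusions, three partners); 500 cells/well; MIPE v4.0, 1912 cpds, 11 conc.; 48 h, 37 C; CellTiter-Glo, 15 min RT; lum. Norm.: DMSO 100%, empty 0%.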

[9] = at 28.7 µM (top of the series), parasite line A
[10] = at 28.7 µM (top of the series), parasite line B
[11] = at 12.8 µM (top of the series), parasite line A
[12] = at 12.8 µM (top of the series), parasite line B
[13] = measured here: PEO1 parental Z-AUC
[14] = TFE3-RCC UOK109 viability, measured here: UOK109 Z-AUC
[15] = TFE3-RCC viability, measured here: UOK124 Z-AUC
[16] = TFE3-RCC viability, measured here: UOK145 Z-AUC

Chain of Nuclear receptor subfamily 1 group I member 2 (Homo sapiens) (O75469 whole entry, looked up): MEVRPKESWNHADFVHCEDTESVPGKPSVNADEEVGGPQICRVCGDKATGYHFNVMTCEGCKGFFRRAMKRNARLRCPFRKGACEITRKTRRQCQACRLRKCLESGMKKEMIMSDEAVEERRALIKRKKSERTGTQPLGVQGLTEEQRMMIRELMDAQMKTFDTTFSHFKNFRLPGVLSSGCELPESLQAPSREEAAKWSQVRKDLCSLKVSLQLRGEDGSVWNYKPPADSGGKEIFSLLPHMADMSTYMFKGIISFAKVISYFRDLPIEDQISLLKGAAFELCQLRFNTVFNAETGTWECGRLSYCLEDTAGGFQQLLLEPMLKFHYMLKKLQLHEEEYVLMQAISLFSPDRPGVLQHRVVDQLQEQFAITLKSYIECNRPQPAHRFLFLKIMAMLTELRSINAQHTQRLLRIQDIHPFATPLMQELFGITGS

SMILES: C[C@]12CC[C@H]3[C@@H](CC=C4C[C@@H](O)CC[C@@]43C)[C@@H]1CC[C@@H]2O
- activity, negative = inhibition [1, 9]: 1.98% (inactive)
- activity, negative = inhibition [1, 10]: 6.49% (inactive)
- Potency (3D7): inactive
- Potency (7G8): inactive

SMILES: COc1ccc(CN2CCNCC2)c(OC)c1OC
- activity, negative = inhibition [1, 11]: 8.69% (inactive)
- activity, negative = inhibition [1, 12]: 4.48% (inactive)
- Potency (3D7): inactive
- Potency (7G8): inactive

SMILES: C[C@]12CC[C@H](O)CC1=CC[C@@H]1[C@@H]2CC[C@]2(C)C(=O)CC[C@@H]12
- max response [2]: -2.96% (inactive)
- outcome [3]: inactive
- outcome [4]: inactive
- outcome [5]: inactive
- outcome [6]: inactive
- Z-AUC [7]: 1.09 (inactive)
- Z-AUC [7, 13]: 0.516
- Z-AUC ([7]; measured here: PEO4 Z-AUC): 0.608

SMILES: Oc1c(Br)cc(Br)cc1Br
- activity, negative = inhibition [1, 9]: 0.526% (inactive)
- activity, negative = inhibition [1, 10]: -0.833% (inactive)
- Potency (3D7): inactive
- Potency (7G8): inactive

SMILES: CC(C)(C)OC(=O)c1ncn2c1[C@@H]1CCCN1C(=O)c1c(Br)cccc1-2
- activity, negative = inhibition [1, 9]: 0.318% (inactive)
- activity, negative = inhibition [1, 10]: 11.2% (inactive)
- Potency (3D7): inactive

SMILES: ClC1=C(Cl)C2(Cl)C(CBr)CC1(Cl)C2(Cl)Cl (stereo not given)
- activity, negative = inhibition [1, 9]: -10.4% (inactive)
- activity, negative = inhibition [1, 10]: -10.5% (inactive)

SMILES: C[C@@H]1O[C@@H](O[C@@H]2C=C3CC[C@@H]4[C@H](CC[C@]5(C)[C@@H](c6ccc(=O)oc6)CC[C@]45O)[C@@]3(C)CC2)[C@H](O)[C@H](O)[C@H]1O
- Z-AUC [7]: -2.1 (inactive)
- Z-AUC [7, 13]: -2.52
- Z-AUC ([7]; measured here: PEO4 Z-AUC): -2.14

SMILES: COP(=O)(OC)OC=C(Cl)Cl
- activity, negative = inhibition [1, 9]: 5.3% (inactive)
- activity, negative = inhibition [1, 10]: 13.3% (inactive)
- Potency (3D7): inactive

SMILES: CCC1(CC)C(=O)NC(=O)NC1=O
- activity, negative = inhibition [1, 9]: -0.0726% (inactive)
- activity, negative = inhibition [1, 10]: 11.2% (inactive)
- Potency (3D7): inactive

SMILES: C[C@@H]1CC[C@H]2[C@@H](C)C(=O)O[C@@H]3O[C@@]4(C)CC[C@@H]1[C@]32OO4
- Z-AUC [7]: 1.33 (inactive)
- Z-AUC [7, 13]: 0.931
- Z-AUC ([7]; measured here: PEO4 Z-AUC): 1.15

SMILES: C#C[C@]1(O)C=C[C@H]2[C@@H]3CCC4=CC(=O)CC[C@@H]4[C@H]3CC[C@@]21CC
- Z-AUC [7]: 1.19 (inactive)
- Z-AUC [7, 13]: 1.82
- Z-AUC ([7]; measured here: PEO4 Z-AUC): 1.32

SMILES: O=C(O)c1nn(Cc2ccc(Cl)cc2Cl)c2ccccc12
- Z-AUC [7]: 0.664 (inactive)
- Z-AUC [7, 13]: 0.662
- Z-AUC ([7]; measured here: PEO4 Z-AUC): 0.605
- z-score [8, 14]: 0.154
- z-score [8, 15]: 0.856
- z-score [8, 16]: -0.814
- activity, negative = inhibition [1, 9]: -9.19% (inactive)
- activity, negative = inhibition [1, 10]: -4.8% (inactive)
- Potency (3D7): inactive
- Potency (7G8): inactive

SMILES: O=C(CCCN1CCC(n2c(=O)[nH]c3ccccc32)CC1)c1ccc(F)cc1
- Potency ([1]; parasite line A): 3.16 µM (active)
- Potency ([1]; parasite line B): 3.16 µM (active)
- Potency (3D7): 1 µM (active)
- Potency (7G8): 0.158 µM (active)

SMILES: CN(C)C(=S)SSC(=S)N(C)C
- Potency ([1]; parasite line A): 2.51 µM (active)
- Potency ([1]; parasite line B): 3.16 µM (active)
- Potency (3D7): 1.58 µM (active)
- Potency (7G8): 1.12 µM (active)

SMILES: OC(c1ccccc1)(c1ccccc1)C1CCNCC1
- activity, negative = inhibition [1, 11]: 1.93% (inactive)
- activity, negative = inhibition [1, 12]: 13.2% (inactive)
- Potency (3D7): inactive

SMILES: CC[n+]1c(-c2ccccc2)c2cc(N)ccc2c2ccc(N)cc21
- Potency ([1]; parasite line A): 158 nM (active) and 447 nM (active)
- Potency ([1]; parasite line B): 112 nM (active) and 316 nM (active)
- Potency (3D7): 158 nM (active) and 251 nM (active)
- Potency (7G8): 39.8 nM (active) and 70.8 nM (active)

SMILES: CCN(CC)C(C)C(=O)c1ccccc1 (stereo not given)
- activity, negative = inhibition [1, 9]: -2.34% (inactive)
- activity, negative = inhibition [1, 10]: 12.3% (inactive)
- Potency (3D7): inactive
- Potency (7G8): inactive

SMILES: CCC(=O)O[C@H]1CC[C@H]2[C@@H]3CCC4=CC(=O)CC[C@]4(C)[C@H]3CC[C@]12C
- activity, negative = inhibition [1, 11]: 4.77% (inactive)
- activity, negative = inhibition [1, 12]: 12.2% (inactive)
- Potency (3D7): inactive
- Potency (7G8): inactive

SMILES: C[C@@H]1C[C@@H]([C@H](O)CC2CC(=O)NC(=O)C2)C(=O)[C@@H](C)C1
- Z-AUC [7]: 0.13 (inactive)
- Z-AUC [7, 13]: -0.0615
- Z-AUC ([7]; measured here: PEO4 Z-AUC): 0.0418
- Potency ([8]; TFE3-RCC UOK109 viability): 46.9 nM (active)
- z-score [8, 14]: -2.25
- z-score [8, 15]: -1.12
- z-score [8, 16]: -1.24

SMILES: COc1ccc(C(=O)N2CCCC2=O)cc1
- Z-AUC [7]: -0.603 (inactive)
- Z-AUC [7, 13]: 0.111
- Z-AUC ([7]; measured here: PEO4 Z-AUC): -0.65
- activity, negative = inhibition [1, 9]: 4.48% (inactive)
- activity, negative = inhibition [1, 10]: 11% (inactive)
- Potency (3D7): inactive
- Potency (7G8): inactive

SMILES: CC(C)[N+](C)(CCC(C(N)=O)(c1ccccc1)c1ccccc1)C(C)C
- activity, negative = inhibition [1, 11]: -4.63% (inactive)
- activity, negative = inhibition [1, 12]: 4.79% (inactive)
- Potency (3D7): inactive

SMILES: NCc1cccnc1
- activity, negative = inhibition [1, 9]: -9.24% (inactive)
- activity, negative = inhibition [1, 10]: -2.31% (inactive)
- Potency (3D7): inactive
- Potency (7G8): inactive

SMILES: Clc1ccc(CO/N=C(\Cn2ccnc2)c2ccc(Cl)cc2Cl)c(Cl)c1
- Potency ([1]; parasite line A): 3.55 µM (active)
- Potency ([1]; parasite line B): 2.82 µM (active)
- Potency (3D7): 2.82 µM (active)
- Potency (7G8): 1.12 µM (active)

SMILES: CN1C(=O)CN=C(c2ccccc2)c2cc([N+](=O)[O-])ccc21
- activity, negative = inhibition [1, 9]: 1.56% (inactive)
- activity, negative = inhibition [1, 10]: -3.67% (inactive)
- Potency (3D7): inactive
- Potency (7G8): inactive

SMILES: C[C@H]1C(=O)O[C@@H]2CCN3CC=C(COC(=O)[C@](C)(O)[C@]1(C)O)[C@H]23
- activity, negative = inhibition [1, 9]: -7.4% (inactive)
- activity, negative = inhibition [1, 10]: -1.5% (inactive)
- Potency (3D7): inactive
- Potency (7G8): inactive

SMILES: CCS(=O)(=O)C(C)(C)S(=O)(=O)CC
- activity, negative = inhibition [1, 9]: 9.89% (inactive)
- activity, negative = inhibition [1, 10]: 19.2% (inactive)
- Potency (3D7): inactive
- Potency (7G8): inactive

SMILES: CC(C)NCC(O)c1ccc(N)c(C#N)c1 (stereo not given)
- activity, negative = inhibition [1, 9]: 10.9% (inactive)
- activity, negative = inhibition [1, 10]: -9.32% (inactive)
- Potency (3D7): inactive
- Potency (7G8): inactive

SMILES: CNC(=O)Oc1cccc2ccccc12
- activity, negative = inhibition [1, 9]: -7.78% (inactive)
- activity, negative = inhibition [1, 10]: -8.17% (inactive)
- Potency (3D7): inactive

SMILES: OC(O)C(Cl)(Cl)Cl
- activity, negative = inhibition [1, 9]: 9.58% (inactive)
- activity, negative = inhibition [1, 10]: 19.3% (inactive)
- Potency (3D7): inactive
